Compound activity (PubChem BioAssay)
Hits are enriched below; roughly 8.9% of the tested compounds scored in any of these assays.
IMPase cell inh: qHTS Assay for Identifying the Cell-Membrane Permeable IMPase Inhibitors; Inositol monophosphatase 1 (Rattus norvegicus), P97697; CHO-M1 cells, IP1 accumulation, HTRF TR-FRET ratio; inhibition (IP1 accumulation), % at 46.1 µM; 120,000 tested, under 10 active; active = well fitted curve in the direction sought with a large enough effect in the signal ratio, not every such curve was filed as active; inconclusive = small, poorly fitted or top-dose-only effect, or a change in a side signal; inactive = no such curve, though single readings can be large or run the other way; the % refers to the signal ratio;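 note: cells stimulated with carbachol in lithium chloride buffer; higher means more IMPase inhibition seen as more IP1 and lower FRET ratio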
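The IP-One HTRF competitive assay in carbachol-stimulated CHO-M1 cells quantifies cellular IP1. Compounds spanned up to 46 uM final, and activity is expressed as AC50 from concentration-response fits of the ratio and donor data.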
HPGD inh: qHTS Assay for Inhibitors of HPGD (15-Hydroxyprostaglandin Dehydrogenase); purified HPGD, NADH fluorescence kinetic, PGE2 substrate; Potency, µM, hits mostly inhibitors; hit rate 4.3% among 150,000; AID 894, 2007; active = well fitted inhibition curve with a large enough effect, not every such curve was filed as active; inconclusive = small, poorly fitted or top-dose-only effect, or another doubt; inactive = no such curve, though single readings can be large or run the other way
Target sequence (P15428 whole entry, looked up): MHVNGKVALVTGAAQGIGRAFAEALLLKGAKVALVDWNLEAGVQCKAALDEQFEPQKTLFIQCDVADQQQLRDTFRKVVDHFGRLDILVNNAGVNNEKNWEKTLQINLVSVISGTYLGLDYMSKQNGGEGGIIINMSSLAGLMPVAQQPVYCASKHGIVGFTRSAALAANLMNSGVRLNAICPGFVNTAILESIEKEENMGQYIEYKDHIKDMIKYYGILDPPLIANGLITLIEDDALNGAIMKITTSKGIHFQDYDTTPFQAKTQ
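20 nM HPGD preincubated 15 min at room temperature with compound in 50 mM Tris-HCl pH 8, 0.01% Tween 20. Started with 1 mM NAD+ and 30 uM prostaglandin E2; NADH fluorescence (360/450 nm) read 5 times over 30-s intervals, last minus first.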
NPSR antagonist: qHTS Assay for Antagonists of the Neuropeptide S Receptor: cAMP Signal Transduction; Q6W5P4; CHO-NPSR cells, cAMP TR-FRET, antagonist mode; Potency, µM (highest dose often 38.3 µM), hits mostly inhibitors; hit rate 1% among 220,000; note: nearly all actives have a fitted effect of over 50% in size
Target sequence (Q6W5P4 whole entry, looked up): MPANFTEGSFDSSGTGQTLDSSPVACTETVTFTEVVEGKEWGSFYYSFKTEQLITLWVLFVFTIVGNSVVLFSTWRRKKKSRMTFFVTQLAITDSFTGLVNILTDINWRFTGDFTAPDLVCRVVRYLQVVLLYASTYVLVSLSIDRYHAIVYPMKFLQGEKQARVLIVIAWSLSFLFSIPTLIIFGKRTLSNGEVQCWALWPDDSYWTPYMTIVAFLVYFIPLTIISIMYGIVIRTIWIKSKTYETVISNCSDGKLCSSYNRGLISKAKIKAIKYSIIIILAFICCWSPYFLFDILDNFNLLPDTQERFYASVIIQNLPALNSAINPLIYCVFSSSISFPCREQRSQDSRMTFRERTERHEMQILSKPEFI
ALOX12 inhib: qHTS Assay for Inhibitors of 12-hLO (12-human lipoxygenase); purified 12-hLO, xylenol orange hydroperoxide absorbance; hit rate 0.12% among 150,000; AID 1452, 2008; Potency, µM (top dose mostly 57.1 µM), hits mostly inhibitors; Polyunsaturated fatty acid lipoxygenase ALOX12 (Homo sapiens), P18054; note: nearly all actives have a fitted effect of over 55% in size
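Purified human 12hLO (150 nM), preincubated 15 min with compound, then 40 uM arachidonic acid for 30 min, room temperature, Hepes pH 7.0 with 0.01% Triton X-100. Hydroperoxide detected by ferrous iron/xylenol orange; 573/405 nm absorbance ratio gives reaction progress.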
IMPase Li inh: qHTS Assay for Identifying the Cell-Membrane Permeable IMPase Inhibitors: Potentiation with Lithium. AID 1457, 2008. Potency, µM (top dose mostly 59.4 µM), actives largely listed as inhibitors. CHO-M1 cells, IP1 TR-FRET (IP-One), carbachol + lithium. hit rate 0.35% among 210,000;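 note: IP1 builds up when IMPase is blocked and the TR-FRET signal falls; nearly all actives have a fitted effect of over 50% in size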
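Test compounds were applied to CHO-M1 cells previously cultured for 16–30 h at 2000 per well. A small lithium amount accompanied them; after 30 min at 37C, IP1 was quantified by TR-FRET.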
ALDH1A1 inh: qHTS Assay for Inhibitors of Aldehyde Dehydrogenase 1 (ALDH1A1) | Aldehyde dehydrogenase 1A1 (Homo sapiens), P00352 | Purified ALDH1A1, NADH fluorescence, propionaldehyde substrate | Potency, µM (series often up to 75.3 µM), actives largely listed as inhibitors | hit rate 7.3% among 220,000 | AID 1030, 2008; active = well fitted inhibition curve with a large enough effect, not every such curve was filed as active; inconclusive = small, poorly fitted or top-dose-only effect, or another doubt; inactive = no such curve, though single readings can be large or run the other way
A number is an active result; [ ] = remark or other dose. Unless noted, calls come from the whole dose curve; as a rule, active = well fitted curve in the direction sought with a large enough effect; inconclusive = small, poorly fitted or top-dose-only effect, or another doubt; inactive = no such curve, though single readings can be large; an effect the other way counts as inactive or inconclusive.

Screening CCOC(=O)C1=C(CC)Nc2ccccc2N=C1NC(=O)Nc1ccc(Cl)c(Cl)c1 returned IMPase cell inh inactive, HPGD inh inactive, NPSR antagonist inconclusive, ALOX12 inhib inactive, IMPase Li inh inactive and ALDH1A1 inh inactive.
Screening CC(C)(C)C(=O)Nc1ccc(-c2cn3ccsc3n2)cc1 returned IMPase cell inh inactive, HPGD inh inactive, NPSR antagonist inactive, ALOX12 inhib inactive, IMPase Li inh inactive and ALDH1A1 inh inactive.
Screening Cc1ccc2cc(C(c3nnnn3Cc3ccccc3)N3CCN(c4ccccc4)CC3)c(=O)[nH]c2c1 (stereo unspecified) returned IMPase cell inh inactive, HPGD inh inactive, NPSR antagonist inactive, ALOX12 inhib inactive, IMPase Li inh inactive and ALDH1A1 inh 25µM.
For CC(C)CC(=O)Nc1ccc(-c2cn3ccsc3n2)cc1 the results were IMPase cell inh inactive, HPGD inh 25µM, NPSR antagonist inactive, ALOX12 inhib inactive, IMPase Li inh inactive and ALDH1A1 inh inactive.
For CCOCc1nnc(NC(=O)c2cc(Cl)ccc2OC)s1 the results were IMPase cell inh inactive, HPGD inh 14µM, NPSR antagonist inactive, ALOX12 inhib inactive, IMPase Li inh inactive and ALDH1A1 inh inconclusive.
Screening CCOC(=O)c1ccc(NC(=O)CCOc2ccccc2)cc1 returned IMPase cell inh inactive, HPGD inh inactive, NPSR antagonist inactive, ALOX12 inhib inactive, IMPase Li inh inactive and ALDH1A1 inh inactive.
For O=C1C(=O)c2ccccc2C(O)=C1c1ccccc1F the results were NPSR antagonist 12.6µM.
Screening CCOC(=O)c1cccc(S(=O)(=O)N2CCOCC2)c1 returned NPSR antagonist inactive, IMPase Li inh inactive and ALDH1A1 inh inactive.
`C=CCn1c(=O)/c(=C/c2ccc(Cl)cc2)s/c1=C(/C#N)c1nnc2n1CCCCC2` gave IMPase cell inh inactive, HPGD inh 25µM, NPSR antagonist inconclusive, ALOX12 inhib inactive, IMPase Li inh inactive and ALDH1A1 inh inconclusive.
For COc1ccc(-c2c(O)c3c(OC)c4c(cc3oc2=O)OC(C)(C)CC4)cc1 the results were HPGD inh inactive, ALOX12 inhib inactive, IMPase Li inh inactive and ALDH1A1 inh inactive.
Screening CCOC(=O)c1cnc2ccc(Br)cc2c1NCCN1CCOCC1 returned IMPase cell inh inactive.
`COc1ccc(-n2c(=O)c(C)nc3cnc(Oc4ccccc4)nc32)cc1` gave HPGD inh inactive, ALOX12 inhib inactive, IMPase Li inh inactive and ALDH1A1 inh 2.51µM.
`CC1(C)CC(=O)C(Sc2nnc(-c3ccc(O)cc3)n2CC2CCCO2)C(=O)C1` (stereo unspecified) gave IMPase cell inh inactive, HPGD inh inactive, NPSR antagonist inactive, ALOX12 inhib inactive, IMPase Li inh inactive and ALDH1A1 inh 18.9µM.
For O=[N+]([O-])c1cc(Br)cc(C=Nc2ccc3c(c2)OCO3)c1O the results were NPSR antagonist inconclusive and ALDH1A1 inh 10µM.
O=C(NC1CCCCCC1)c1cccs1 was read as IMPase cell inh inactive, HPGD inh 25.1µM, NPSR antagonist inactive, ALOX12 inhib inactive, IMPase Li inh inactive and ALDH1A1 inh inconclusive.
Cc1cc(O)c(Oc2cc(C)cc(O)c2O)c(O)c1 was read as NPSR antagonist inactive, IMPase Li inh inactive and ALDH1A1 inh 8.9µM.
COc1cc(CN(C)CC(=O)c2[nH]c(C)c(C(C)=O)c2C)ccc1OC(F)F was read as IMPase cell inh inactive, HPGD inh inactive, NPSR antagonist inactive, ALOX12 inhib inactive, IMPase Li inh inactive and ALDH1A1 inh 3.5µM.
Cc1ccccc1-n1c(O)cc(=O)[nH]c1=S was read as NPSR antagonist inactive, IMPase Li inh inactive and ALDH1A1 inh inactive.
For O=C(O)C1C2C=CC(O2)C1C(=O)Nc1ccccc1C(F)(F)F (stereo unspecified) the results were IMPase cell inh inactive, HPGD inh inactive, NPSR antagonist inactive, ALOX12 inhib inactive, IMPase Li inh inactive and ALDH1A1 inh 14µM.
O=C(O)[C@@H](O)c1ccc(F)cc1 was read as HPGD inh inactive, ALOX12 inhib inactive[11.4 µM], IMPase Li inh inactive and ALDH1A1 inh inactive[13.5 µM].
`COc1ccc(NC(=O)C2CCCCN2N)cc1OCC(C)C` (stereo unspecified) gave IMPase cell inh inactive, HPGD inh inactive, NPSR antagonist inactive, ALOX12 inhib inactive, IMPase Li inh inactive and ALDH1A1 inh inactive.
For COc1ccc2c(c1)Cc1sc(NC(=O)c3ccccc3C)nc1-2 the results were IMPase cell inh inactive.
`COc1ccc(NC(=O)c2c(Cl)n(C)c3ccccc23)cc1` gave IMPase cell inh inconclusive, HPGD inh inactive, NPSR antagonist inactive, ALOX12 inhib inactive, IMPase Li inh inactive and ALDH1A1 inh inactive.
For COc1ccc(S(=O)(=O)N2CCN(CCC(=O)Nc3ccccc3F)CC2)cc1 the results were IMPase cell inh inactive, HPGD inh inactive, NPSR antagonist inactive, ALOX12 inhib inactive, IMPase Li inh inactive and ALDH1A1 inh 1.1µM.
`O=C(CSc1nc2c(sc3ccccc32)c(=O)n1Cc1ccco1)NCC1CCCO1` (stereo unspecified) gave IMPase cell inh inactive, HPGD inh inactive, NPSR antagonist inactive, ALOX12 inhib inactive, IMPase Li inh inactive and ALDH1A1 inh 18µM.
For CCCCc1ccc(NC(=O)CC(C)C)cc1 the results were NPSR antagonist inactive, IMPase Li inh inactive and ALDH1A1 inh inactive.
Screening Cc1ccc(S(=O)(=O)CCC(=O)OCc2ccc(Cl)c(Cl)c2)cc1 returned IMPase cell inh inactive, HPGD inh inactive, NPSR antagonist inactive, ALOX12 inhib inactive, IMPase Li inh inactive and ALDH1A1 inh inconclusive.
For CN(C)/C=C(\C#N)C(=O)N/N=C(\CC(=O)C(F)(F)F)c1ccco1 the results were NPSR antagonist inactive, IMPase Li inh inactive and ALDH1A1 inh inactive.
